PubChem BioAssay (NCATS)
Inconclusive results are not listed. Active and inactive are the calls of the source. The call rests on the fitted dose curve.

Tests used:
[1] = Primary qHTS for inhibitors of MERS-S pseudo-typed particle cell entry (AID 1479149); settings: outcome: dose series up to 57.1 µM unless noted; further: nearly all actives have a fitted effect of over 60% in size; on activity change, negative = inhibition: series mostly up to about 57 µM
[2] = Primary qHTS for inhibitors of SARS-S pseudo-typed particle cell entry (AID 1479145); settings: outcome: dose series up to 57.1 µM unless noted; further: nearly all actives have a fitted effect of over 45% in size; on activity change, negative = inhibition: series mostly up to about 57 µM
[3] = Primary qHTS for Huh7 cytotoxicity: counterscreen for inhibitors of MERS-S pseudotyped particle cell entry (AID 1479147); settings: outcome: dose series up to 57.1 µM unless noted
[4] = Primary qHTS for Vero E6 cytotoxicity: counterscreen for inhibitors of SARS-S pseudo-typed particle cell entry (AID 1479150); further: potency means the concentration at half of the fitted maximal effect
On the % scale 0 is the no-effect control and ±100 the full control effect.

O=C1OC2(c3cc(Br)c(O)cc3Oc3c2cc(Br)c(O)[c]3[Hg])c2ccccc21 (stereo not drawn)
inactive: outcome [1]

C=CC[C@]1(O)CC[C@H]2[C@@H]3CCC4=CCCC[C@@H]4[C@H]3CC[C@@]21C
inactive: outcome [2] inactive [at 114 µM] | outcome [3] inactive [at 114 µM] | outcome [1] | Potency [4]

NCC(O)c1cccc(O)c1 (stereo not drawn)
inactive: outcome [2] | outcome [3] | outcome [1] | Potency [4]

CCOc1ccc2c3c1O[C@H]1[C@@H](O)C=C[C@H]4[C@@H](C2)N(C)CC[C@@]341
inactive: outcome [3] | outcome [1] | Potency [4]

C[C@]12CCC(=O)C=C1C=C[C@@H]1[C@@H]2CC[C@@]2(C)[C@H]1CC[C@@]2(O)CCC(=O)O
inactive: outcome [3] | outcome [1] | Potency [4]

CC(C)CCON=O
inactive: outcome [2] | outcome [3] | outcome [1] | Potency [4]

O=[N+]([O-])C(Br)(CO)CO
inactive: outcome [2] | outcome [3] | outcome [1] | Potency [4]

CCN(CC)C(=O)N[C@H]1C[C@@H]2c3cccc4[nH]cc(c34)C[C@H]2N(C)C1
inactive: outcome [3] | outcome [1] | Potency [4]

C[C@]12CC[C@H](OS(=O)(=O)O)CC1=CC[C@@H]1[C@@H]2CC[C@]2(C)C(=O)CC[C@@H]12
inactive: outcome [3] | outcome [1] | Potency [4]

CCC(=O)O[C@@](Cc1ccccc1)(c1ccccc1)[C@@H](C)CN(C)C
inactive: outcome [3] | outcome [1] | Potency [4]

Oc1ccc2c3c1O[C@H]1[C@@H](O)CC[C@@]4(O)[C@@H](C2)N(CC2CCC2)CC[C@]314
inactive: outcome [3] | outcome [1] | Potency [4]

COC([CH2][Hg])CNC(=O)c1ccccc1OCC(=O)O (stereo not drawn)
active: Potency [4] 3.55 µM

CCCCNCC(O)c1ccc(O)cc1 (stereo not drawn)
inactive: outcome [2] | outcome [3] | outcome [1] | Potency [4]

CCCCC[C@@H](O)C1C(=O)OC(C)[C@H](O)/C=C/C=C/C=C/C=C/C=C(\C)C(O)C(O)C(O)C[C@H](O)C[C@H](O)C[C@H](O)C[C@H](O)C[C@@H]1O (stereo partly drawn)
inactive: outcome [2] | outcome [3] | outcome [1] | Potency [4]

CC[C@H](C)[C@H]1O[C@]2(C=C[C@@H]1C)C[C@@H]1C[C@@H](C/C=C(\C)[C@@H](O[C@H]3C[C@H](OC)[C@@H](O[C@H]4C[C@H](OC)[C@@H](O)[C@H](C)O4)[C@H](C)O3)[C@@H](C)/C=C/C=C3\CO[C@@H]4[C@H](O)C(C)=C[C@@H](C(=O)O1)[C@]34O)O2
inactive: outcome [2] | outcome [3] | Potency [4]

C/C(=C\c1csc(C)n1)[C@@H]1C[C@@H]2O[C@]2(C)CCC[C@H](C)[C@H](O)[C@@H](C)C(=O)C(C)(C)[C@@H](O)CC(=O)O1
inactive: outcome [2] | outcome [3] | outcome [1] | Potency [4]

FC(F)OC(F)(F)C(F)Cl (stereo not drawn)
inactive: outcome [3] | outcome [1] | Potency [4]

C[N+]1(C)CCCCC1COC(=O)C(O)(c1ccccc1)c1ccccc1 (stereo not drawn)
inactive: outcome [2] | outcome [3] | outcome [1] | Potency [4]

CC(C)CCC(=O)O[C@H]1CC[C@H]2[C@@H]3CCC4=CC(=O)CC[C@]4(C)[C@H]3CC[C@]12C
inactive: outcome [2] | outcome [3] | outcome [1] | Potency [4]

CCC1(CC)C(=O)NC(=O)N(C)C1=O
inactive: outcome [3] | outcome [1] | Potency [4]

CC(C)(O)[C@@H]1[C@H]2OC(=O)[C@@H]1[C@]1(O)C[C@H]3O[C@]34C(=O)O[C@H]2[C@]14C
inactive: outcome [2] | outcome [3] | outcome [1] | Potency [4]

O=C1C[C@@H]2OCC=C3CN4CC[C@]56c7ccccc7N1[C@H]5[C@H]2[C@H]3C[C@H]46
inactive: outcome [3] | outcome [1] | Potency [4]

O=C1C2CC=CCC2C(=O)N1SC(Cl)(Cl)Cl (stereo not drawn)
active: Potency [4] 20 µM

O=P(O)(O)C(Cl)(Cl)P(=O)(O)O
inactive: activity change, negative = inhibition [2] -10.6% [at 5.34 µM] | outcome [3] inactive [at 5.34 µM] | outcome [1] inactive [at 5.34 µM] | outcome [4] inactive [at 5.34 µM]

C[C@@H]([C@H](O)c1ccccc1)N(C)C
inactive: outcome [2] | outcome [3] | outcome [1] | Potency [4]

O=C(NCNC(=O)NC1C(=O)NC(=O)N1CO)NC1C(=O)NC(=O)N1CO (stereo not drawn)
inactive: outcome [2] | outcome [3] | outcome [1] | Potency [4]

CCCC(=O)OC(C(Cl)(Cl)Cl)P(=O)(OC)OC (stereo not drawn)
inactive: outcome [3] | outcome [1] inactive [at 114 µM] | Potency [4]

O=S(=O)(O)c1cc(O)ccc1O
inactive: outcome [2] | outcome [3] | outcome [1] | Potency [4]

CCC1(C)CC(=O)NC(=O)C1
inactive: outcome [2] inactive [at 114 µM] | outcome [3] inactive [at 114 µM] | outcome [1] | Potency [4]

C[C@]12CC[C@H]3[C@@H](CCC4=C(O)C(=O)CC[C@@H]43)[C@@H]1CC[C@@H]2OC(=O)CCC1CCCC1
inactive: outcome [3] | outcome [1] | Potency [4]

CCOC(=O)c1ccccc1C(=O)OCC
inactive: outcome [2] | outcome [3] | outcome [1] | Potency [4]
